Bioassay records from PubChem.
RGS16-Gao: modulates binding between human RGS16 and Galphao; O15492+P09471; bead-based flow cytometry RGS16-Galphao binding, fluorescence; actives lie on both sides; binding response (% of control), % at 10 µM; 220,000 compounds, 0.38% hits; AID 1441;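 further: Galphao activated by GDP with aluminum fluoride before binding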
Target sequence (O15492 whole entry, looked up): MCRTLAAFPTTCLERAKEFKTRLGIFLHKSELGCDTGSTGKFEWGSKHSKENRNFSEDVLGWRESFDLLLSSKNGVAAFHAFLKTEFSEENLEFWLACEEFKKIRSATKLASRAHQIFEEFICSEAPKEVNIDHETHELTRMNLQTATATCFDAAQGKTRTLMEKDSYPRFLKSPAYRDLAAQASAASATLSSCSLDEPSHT
Target sequence (P09471 whole entry, looked up): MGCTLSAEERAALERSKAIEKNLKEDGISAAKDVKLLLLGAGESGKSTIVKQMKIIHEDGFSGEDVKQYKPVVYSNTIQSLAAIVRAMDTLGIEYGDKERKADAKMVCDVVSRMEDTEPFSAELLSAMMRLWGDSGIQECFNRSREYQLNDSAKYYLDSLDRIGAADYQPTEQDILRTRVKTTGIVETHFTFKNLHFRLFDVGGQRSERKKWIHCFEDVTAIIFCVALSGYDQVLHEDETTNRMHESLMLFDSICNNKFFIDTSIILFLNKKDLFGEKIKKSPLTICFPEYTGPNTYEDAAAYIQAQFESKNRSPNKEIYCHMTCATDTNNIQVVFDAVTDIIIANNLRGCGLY
RGS4-Gao reg: human RGS4-Galphao interaction regulation | AID 1415 | 220,000 compounds, 0.33% hits | binding response (% of control), % at 10 µM | Multiplexed bead flow cytometry, RGS4-Galphao binding; actives lie on both sides | P09471; in the data active means binding response below about 49% or above about 150%; inactive means in between;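 further: fluorescent Galphao activated with aluminum fluoride binding bead-coupled RGS4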
RGS7-Gao: modulates binding of RGS7 to human Galphao. Multiplexed bead flow cytometry; actives lie on both sides. AID 1439. 220,000 compounds, 0.35% hits. binding response (% of control), % at 10 µM; in the data active means binding response below about 49% or above about 150%; inconclusive means no clear call, values can overlap the other calls; inactive means in between;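 further: fluorescent Galphao held in activated GDP-AlF4 state binding bead-coupled RGS7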
RGS8-Gao reg: modulates binding of RGS8 to human Galphao; P09471; multiplexed bead flow cytometry; actives lie on both sides; response (percent of control binding), % at 10 µM; 220,000 compounds, 0.34% hits; in the data active means response below about 60% or above about 140%; inactive means in between;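 further: Galphao activated as the GDP aluminium fluoride complex binding bead-coupled RGS8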
RGS-Gao: modulates binding between human RGS4 and Galphao; shares compounds with RGS16-Gao; multiplexed bead flow cytometry, RGS–Galpha-o binding; RGS4–Galpha-o binding response, % at 10 µM; 1,600 compounds, 99% hits;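 further: fluorescently labeled Galpha-o bound to GDP with aluminium fluoride binding biotinylated RGS beads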
Biotin-avidin: biotin-avidin bead binding disruption counter-screen | shares compounds with RGS16-Gao | streptavidin beads, fluorescein-biotin binding, flow cytometry | inhibition, % at 10 µM | 1,700 tested, under 10 active | AID 1783;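 active means inhibition above 50%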;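 further: median green fluorescence of gated singlet beads compared with DMSO control wells; 0% = DMSO wells and 100% = complete loss of bead fluorescence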
RGS8-Gao confirm: RGS8-Galphao interaction regulation, single point confirmation. shares compounds with RGS16-Gao. AID 1836. bead-based flow cytometry RGS8-Galphao binding, fluorescence; actives lie on both sides. 1,700 compounds, 3% hits. binding response (% of control), % at 10 µM; in the data active means binding response below about 72% or above about 130%; inactive means in between;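 further: Galphao activated as GDP AlF4 complex before binding bead RGS8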
RGS7-Gao single: RGS7-Galphao interaction regulation, single point confirmation. shares compounds with RGS16-Gao. bead-based flow cytometry RGS7-Galphao binding; actives lie on both sides. response (percent of control binding), % at 10 µM. 1,700 compounds, 7.8% hits; in the data active means response below about 75% or above about 130%; inactive means in between;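 further: fluorescent Galphao activated with GDP and aluminum fluoride binding bead-coupled RGS7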
RGS16-Gao single: RGS16-Galphao interaction regulation, single point confirmation | shares compounds with RGS16-Gao | bead-based flow cytometry, RGS16-Galphao binding; actives lie on both sides | response (% of control binding), % at 10 µM | 1,700 compounds, 4% hits | AID 1838; in the data active means response below about 74% or above about 130%; inactive means in between;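 further: Galphao activated as the GDP aluminium fluoride complex binding bead-coupled RGS16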
RGS4-Gao single: RGS4-Galphao interaction regulation, single point confirmation. shares compounds with RGS16-Gao. RGS4-Galphao binding, multiplexed bead flow cytometry; actives lie on both sides. binding response (% of control), % at 10 µM. 1,700 compounds, 4% hits. AID 1840; in the data active means binding response below about 74% or above about 130%; inactive means in between
RGS19-Gao single: RGS19-Galphao interaction regulation, single point confirmation; shares compounds with RGS16-Gao; bead-based flow cytometry RGS19-Galphao binding; actives lie on both sides; response (percent of control binding), % at 10 µM; 1,700 compounds, 5% hits; in the data active means response below about 50% or above about 160%; inactive means in between;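 further: 100% = no compound control and 0% = blank background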
* marks the source's active call; other numbers are inactive results; ? = inconclusive; nt = not tested or not shown; [ ] = dose if it differs, or a comment. This is a sample that favours compounds with a hit; in the whole collection about 0.78% have one here. Unless noted, how the calls were made is not given here.

SMILES	RGS16-Gao	RGS4-Gao reg	RGS7-Gao	RGS8-Gao reg	RGS-Gao	Biotin-avidin	RGS8-Gao confirm	RGS7-Gao single	RGS16-Gao single	RGS4-Gao single	RGS19-Gao single
CC(C)(C)NC(=O)NC(=O)CN1CCN(c2ncc(C(F)(F)F)cc2Cl)CC1	nt	nt	nt	nt	nt	-0.2	97.9	89.0	92.3	93.6	94.2
CCOc1ccc(-c2nn(-c3ccccc3)cc2/C=C2\SC(N)=NC2=O)cc1C	1.8*	22.4*	15.8*	12.4*	nt	2.8	102.0	101.5	102.5	101.4	102.7
CC1=C(C(=O)Nc2ccccn2)C(c2ccc3c(c2)OCO3)C2=C(CC(C)(C)CC2=O)N1 (stereo not drawn)	88.0	90.5	99.3	91.6	nt	nt	nt	nt	nt	nt	nt
COC(=O)CC(NC(=O)Nc1ccc(C)cc1)c1cccc([N+](=O)[O-])c1 (stereo not drawn)	19.8*	28.0*	4.0*	26.3*	nt	0.5	103.5	100.9	103.7	99.8	115.8
CCOC(=O)C(CSCc1ccccc1)NC(=O)OC(C)(C)C (stereo not drawn)	-919.8*	92.8	97.8	97.6	92.8*	nt	nt	nt	nt	nt	nt
Clc1ccc(N/N=C/c2ccncc2)cc1Cl	198.8*[activator]	108.9	113.1	127.9	108.9*	-0.5	99.8	103.2	101.5	103.2	99.0
O=C(c1cnccn1)N(Cc1cccs1)C1(C(=O)NC2CCCCC2)CCCCC1	245.6*[activator]	114.9	108.1	135.4	114.9*	1.6	97.8	66.7*	90.8	76.0	79.0
Cc1ccc(N2C(N)=C(C#N)C(c3cccs3)C3=C2CC(C)(C)CC3=O)cc1 (stereo not drawn)	197.2*[activator]	197.0*[activator]	121.0	117.4	nt	0.2	106.3	107.7	106.5	104.0	104.6
COC(=O)Cn1ncc2c3ccccc3n(C)c2c1=O	106.1	101.5	100.8	102.6	nt	nt	nt	nt	nt	nt	nt
O=C(Cc1ccccc1)Nn1c(O)c(/C=C2\C=Nc3ccccc32)sc1=S	262.2*[activator]	98.8	99.7	136.8	98.8*	-0.5	100.2	103.0	100.9	103.1	97.7
CC(=O)c1cccc(NS(=O)(=O)c2ccc(N/C=C\C(=O)c3ccc(C)cc3)cc2)c1	114.4	138.1	264.4*[activator]	89.7	138.1*	nt	nt	nt	nt	nt	nt
O=C(CN1CCc2ccccc2C1)Nc1ccc(Br)cc1	361.7	120.5	110.9	145.7*[activator]	120.5*	1.7	100.4	94.4	99.8	98.6	103.6
N/C(=N\OC(=O)c1cc(Cl)ccc1Cl)c1ccncc1	101.7	99.5	101.1	98.3	nt	nt	nt	nt	nt	nt	nt
COC(=O)Nc1nnc(/C=C/c2ccc(OC)cc2)s1	49.1	97.7	96.1	90.2	nt	nt	nt	nt	nt	nt	nt
COc1ccccc1-c1noc(-c2cc(OC)c(OC)c(OC)c2)n1	111.8	105.8	103.0	104.9	nt	nt	nt	nt	nt	nt	nt
CC/C(=N/NC(=O)c1ccccc1)c1ccc(OCCN2CCOCC2)cc1	229.3	206.9*[activator]	189.7*[activator]	188.7*[activator]	nt	1.1	100.5	98.2	99.0	99.2	109.8
COc1ccc(O[C@H]2C=C[C@@H](c3ccccc3)O[C@@H]2COC(=O)CC/C(C)=N/O[C@@H](C)c2cc(-c3c(C)cc(C)cc3C)no2)cc1	101.0	101.8	101.2	100.7	nt	nt	nt	nt	nt	nt	nt
COc1ccc(NC(=S)Nc2ccccc2)c(OC)c1	114.8	106.3	107.0	108.8	nt	nt	nt	nt	nt	nt	nt
O=S(=O)(c1ccccc1)c1ncc(C(F)(F)F)cc1Cl	10.3*	15.1*	11.5*	14.5*	nt	-0.2	105.7	99.3	103.3	98.3	94.5
COc1cc2c(cc1/C=C1/NC(=O)N(CC(=O)Nc3ccccc3)C1=O)OCO2	108.3	104.0	104.4	101.4	nt	nt	nt	nt	nt	nt	nt
CN(/C=C/C(=C/C=[N+](C)c1ccccc1)OCCCS(=O)(=O)[O-])c1ccccc1	100.3	97.3	100.0	101.8	nt	nt	nt	nt	nt	nt	nt
COc1ccc(NC(=O)CS(=O)CC(=O)NCC2OCCc3ccccc32)cc1 (stereo not drawn)	96.0	96.7	88.0	97.9	nt	nt	nt	nt	nt	nt	nt
